Only some compounds are listed: those with a hit (about 2.9% of all), similar ones and a draw of the others.
LYPLA2 inh: LYPLA2 inhibitors, primary screen, counter-screen for PME1 inhibitor project, biochemical, fluorescence polarization, FP-Rh probe ABPP | Acyl-protein thioesterase 2 (Homo sapiens), O95372 | recombinant LYPLA2 | inhibition, % at 5.9 µM | actives 0.38% (n = 320,000);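 active means inhibition above the screen-wide mean plus 3 SD, limit set per campaign, cut at about 26% in these data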;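 further: 0% = LYPLA2 with DMSO and 100% = wells lacking LYPLA2 enzyme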
PAFAH1B2 inh: PAFAH1B2 enzyme inhibitors, primary screen, biochemical, fluorescence polarization, human. Platelet-activating factor acetylhydrolase IB subunit alpha2 (Homo sapiens), P68402. recombinant PAFAH1B2, FP-rhodamine activity probe. inhibition, % at 3.39 µM. actives 1.2% (n = 340,000);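 active means inhibition above the mean of all tested compounds plus 3 SD, cut at about 24% in these data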;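 further: 0% = enzyme with DMSO and 100% = wells lacking PAFAH1B2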
LYPLA1 counter: LYPLA1 inhibitors, primary screen, counter-screen for PME1 inhibitor project, biochemical, fluorescence polarization, FP-Rh probe ABPP; Acyl-protein thioesterase 1 (Homo sapiens), O75608; recombinant LYPLA1; inhibition, % at 5.9 µM; actives 0.16% (n = 320,000); AID 2174, 2009;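 active means inhibition above the mean of all tested compounds plus 3 SD, set per campaign, cut at about 14% in these data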;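 further: inhibitors block serine hydrolase probe labeling of LYPLA1 so polarization falls; 0% = enzyme with DMSO and 100% = wells lacking LYPLA1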
PAFAH2 FP inh: PAFAH2 enzyme inhibitors, primary screen, biochemical, fluorescence polarization, human; Platelet-activating factor acetylhydrolase 2, cytoplasmic (Homo sapiens), Q99487; recombinant PAFAH2, FP-rhodamine activity probe; inhibition, % at 3.39 µM; actives 0.99% (n = 340,000); AID 492956, 2010;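 active means inhibition above the mean over all tested compounds plus 3 SD, cut at about 30% in these data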;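 further: inhibitors block probe labeling of enzyme so polarization drops; 0% = enzyme with DMSO and 100% = wells lacking PAFAH2 protein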
PAFAH1B3 FP inh: PAFAH1B3 enzyme inhibitors, primary screen, biochemical, fluorescence polarization, human | recombinant PAFAH1B3, FP-rhodamine probe | actives 0.28% (n = 340,000) | AID 492972, 2010 | inhibition, % at 3.39 µM;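 active means inhibition above the screen-wide average of all tested compounds plus 3 SD, cut at about 25% in these data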;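 further: 0% = enzyme with DMSO only and 100% = wells lacking PAFAH1B3 protein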
pPAFAH FP inh: pPAFAH enzyme inhibitors, primary screen, biochemical, fluorescence polarization, human; actives 1.5% (n = 330,000); AID 463082, 2010; inhibition, % at 3.39 µM; recombinant pPAFAH, FP-rhodamine probe fluorescence polarization;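 active means inhibition above the mean inhibition across the screen plus 3 SD, cut at about 25% in these data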;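 further: inhibitors block binding of the rhodamine activity-based probe so polarization drops; 0% = enzyme with DMSO and 100% = wells lacking pPAFAH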
Target sequence (Q13093 whole entry, looked up): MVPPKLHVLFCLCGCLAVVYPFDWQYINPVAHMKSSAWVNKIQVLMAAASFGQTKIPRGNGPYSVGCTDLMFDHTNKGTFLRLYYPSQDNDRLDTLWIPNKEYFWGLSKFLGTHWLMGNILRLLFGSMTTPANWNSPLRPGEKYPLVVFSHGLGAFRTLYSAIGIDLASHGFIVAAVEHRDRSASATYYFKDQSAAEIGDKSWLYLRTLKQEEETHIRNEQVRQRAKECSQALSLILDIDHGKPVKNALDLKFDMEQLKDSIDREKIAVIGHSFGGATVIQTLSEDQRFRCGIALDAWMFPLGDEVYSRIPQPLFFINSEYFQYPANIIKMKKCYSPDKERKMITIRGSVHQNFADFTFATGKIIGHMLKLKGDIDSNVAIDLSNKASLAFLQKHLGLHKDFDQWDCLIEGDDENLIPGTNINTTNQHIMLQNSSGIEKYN
LYPLA1 conf: LYPLA1 inhibitors, retest, confirmation, counter-screen for PME1 inhibitor project, biochemical, fluorescence polarization, FP-Rh probe ABPP; shares compounds with LYPLA1 counter; recombinant LYPLA1; inhibition, % at 5.9 µM; actives 69% (n = 480); AID 2233, 2010;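 active means mean inhibition across replicates above the hit cutoff set in the primary screen, cut at about 15% in these data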;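 further: loss of FP-Rh probe labeling of LYPLA1 seen as lower polarization; 0% = LYPLA1 with DMSO and 100% = wells lacking LYPLA1 enzyme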
* = called active by the depositor; . = no result given.

SMILES | LYPLA2 inh | PAFAH1B2 inh | LYPLA1 counter | PAFAH2 FP inh | PAFAH1B3 FP inh | pPAFAH FP inh | LYPLA1 conf
COc1ccc([C@H]2CC(=O)C=C(c3ccc(F)cc3OCc3ccccc3)C2)cc1 | -6 | 1 | 0 | -4 | -2 | 0 | .
COc1cc(CNCCCN2CCOCC2)c(Br)cc1OCC(=O)Nc1ccccc1C | 9 | 0 | 17* | 5 | 6 | 5 | 0
O=C(CN1CCN(C(=O)c2ccco2)CC1)Nc1cc(Cl)ccc1Cl | 16 | -1 | 82* | 4 | 7 | 6 | 85*
Fc1ccc(F)c(NC2=NCCCCC2)c1 | 1 | 4 | -7 | -1 | 3 | -1 | .
COc1cc(SC)ccc1C(=O)NC1CCCCC1 | -6 | 10 | -1 | 0 | 8 | 3 | .
O=C(CSc1nnc(-c2ccco2)o1)N1CCN(c2ccccc2)CC1 | 4 | -7 | 20* | 0 | 5 | 0 | 28*
CCOc1ccc([C@@H]2CC=C(C(=O)O)[C@H](c3ccc(F)cc3)N2S(=O)(=O)c2ccc(C)cc2)cc1 | 2 | 19 | 0 | -2 | 7 | 4 | .
Cn1c(=O)[nH]c2nnc(-c3ccc(Cl)c(Cl)c3)nc2c1=O | 3 | 15 | 14* | 23 | 10 | 7 | 24*
Cc1cccc(C(=O)NC(NCc2ccco2)C(Cl)(Cl)Cl)c1 (stereo unspecified) | 5 | -1 | 17* | -11 | 11 | 5 | 4
COc1cccc(N=C2NC(=O)/C(=C/c3cc([N+](=O)[O-])ccc3O)S2)c1 | -1 | 27* | 17* | 40* | 39* | 25 | 41*
C#CCN1c2ccccc2Sc2cccnc21 | 23 | 10 | 17* | 7 | 15 | 10 | 0
COc1cc(NC(=O)CSc2nc(C)cs2)cc(OC)c1 | -6 | 0 | 2 | 14 | 7 | -6 | .
CN(C(=O)COC(=O)c1ccc(CN2CCCC2=O)cc1)c1ccccc1 | 4 | 8 | 1 | 23 | 5 | -1 | .
Cc1ccc(SCC(=O)NCc2ccncc2)cc1 | 1 | 8 | 0 | -3 | 8 | 5 | .
O=C(Nc1cccc2ncccc12)c1ccc(Cl)cc1 | 0 | -2 | 29* | -11 | -3 | 0 | 3
COc1ccc([N+](=O)[O-])cc1NC(=O)C(C)N1CCN(C(=O)c2ccco2)CC1 (stereo unspecified) | -2 | 2 | 16* | -1 | 7 | -3 | 22*
CCCCN1CC[C@H]2C=CC[C@@H](C(=O)NCCc3ccccc3)[C@H]2C1=O | 0 | 4 | -2 | 4 | 7 | 0 | .
COC(=O)COC(=O)c1ccc(O)cc1 | 3 | 1 | 15* | 5 | 2 | -5 | 2
COc1ccc(/C=N/Nc2nc(-c3cccnc3)nc3ccccc23)cc1OC | -15 | 2 | -7 | 5 | 5 | 5 | .
O=c1oc(-c2ccco2)nc2ccccc12 | -4 | -1 | -1 | 23 | 5 | -1 | .
CSc1nc(NCc2ccco2)c2sc3nc(C(C)C)c4c(c3c2n1)CC(C)(C)OC4 | -8 | 3 | -8 | -3 | 5 | 2 | .
CC(=O)Nc1ccc(S(=O)(=O)Nc2ccc(Cc3ccncc3)cc2)cc1 | 9 | 5 | 41* | 0 | 5 | 29* | 54*
O=C(O)c1cc(O)ccc1O | . | 4 | . | 3 | 7 | . | .
COC(=O)/C(C#N)=C\c1c(OC)[nH]c2ccccc12 | -1 | 2 | 20* | 9 | 3 | 8 | 3

Screens as filed in PubChem.
